Source: PubChem BioAssay (NCI)
This is part of a sample that, as a whole, favours compounds with a hit. Of some 79,000 tested, about 15% had one in any assay. Values without a mark were called inactive. The source made the active and inactive calls. Rule as the data show it: active = growth inhibition above about 70%; inactive = the rest.

Columns and labels:
[1] = NCI Yeast Anticancer Drug Screen. Data for the rad50 strain (AID 155);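 also: 0% = growth of vehicle-only cultures of the same strain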; conditions: S. cerevisiae rad50 strain growth inhibition; at 50.0 µM; hits give high values
How it was run: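 DNA repair mutant yeast, compound exposure, growth read-out; inhibition is taken relative to vehicle.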

[2] = NCI Yeast Anticancer Drug Screen. Data for the mec2-1 strain (AID 157); conditions: S. cerevisiae mec2-1 strain, at 50.0 µM, hits give high values
How it was run: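 Test agents were screened against the mec2-1 yeast strain, with defined DNA repair or cell cycle alteration. Growth was scored as inhibition against vehicle-only controls.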

[3] = NCI Yeast Anticancer Drug Screen. Data for the sgs1 mgt1 strain (AID 161);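 also: 0% = growth of cultures given vehicle only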; conditions: S. cerevisiae sgs1 mgt1 strain, at 50.0 µM, hits give high values
How it was run: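 Mutant yeast exposed to compound; growth scored against vehicle-only wells.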

[4] = NCI Yeast Anticancer Drug Screen. Data for the cln2 rad14 strain (AID 165);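 also: 0% = growth equal to vehicle treated cultures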; conditions: S. cerevisiae cln2 rad14 strain, at 50.0 µM, hits give high values
How it was run: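 Growth of compound-exposed yeast (cln2 rad14 genotype) measured and expressed as inhibition relative to vehicle.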

[5] = NCI Yeast Anticancer Drug Screen. Data for the bub3 strain (AID 167); conditions: S. cerevisiae bub3 mutant strain, at 50.0 µM, hits give high values
How it was run: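 In this screen, a yeast mutant lacking normal mitotic checkpoint function is challenged with compound. Relative growth versus vehicle gives the inhibition value.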

[6] = NCI Yeast Anticancer Drug Screen. Data for the mlh1 rad18 strain (AID 175); conditions: S. cerevisiae mlh1 rad18 strain growth inhibition; at 50.0 µM; hits give high values
How it was run: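 In this whole-cell yeast screen, a strain with altered DNA damage repair is challenged with compound, and its growth is measured against matched vehicle-treated controls.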

Row | Structure (SMILES) | growth inhibition [1] | growth inhibition [2] | growth inhibition [3] | growth inhibition [4] | growth inhibition [5] | growth inhibition [6]
1 | Cc1nnc(NC2=NCCO2)s1 | -4.2% | -5.5% | -1.6% | -28.1% | -14.2% | -4%
2 | CNC(=O)O/N=C(\CN=[N+]=[N-])C(C)(C)C | 4.6% | 3.55% | -1.4% | 0% | -19.6% | -20.5%
3 | Clc1cccc2nncc(N3CC3)c12 | 2% | 23.6% | -17.2% | -6.2% | -9.05% | 9.25%
4 | CCCCOCCOP(=O)(OCCOCCCC)OCCOCCCC | 7.85% | -15.2% | 2% | -14.8% | -39% | -28.4%
5 | CCOP(=O)(OCC)/C(C#N)=C/c1cnc[nH]1 | -51.6% | -30.6% | -38% | -17.2% | -20.2% | -54.5%
6 | CCN1C(=O)C(C)C(=O)N(C)C1=O (stereo unspecified) | -33.6% | 18.7% | 0.9% | -11.4% | 0.1% | 1.8%
7 | O=NNc1cc(=O)[nH]c(=O)[nH]1 | 5.4% | -4.5% | -3.85% | -39.2% | -7.6% | -6.5%
8 | CCNP(=O)(OCC)OCC | 9.9% | -15.6% | 12.2% | 24.4% | 7.6% | 17.9%
9 | Oc1ccc(C(c2cc3c(cc2O)OCO3)N2CCNCC2)cc1 (stereo unspecified) | 21.8% | 25.7% | 25.9% | -22.2% | 18.5% | 31.7%
10 | CCCOP(=O)(OCCC)C(=O)Nc1ccc(Br)cc1 | -25.7% | 2.95% | 6.25% | -24.1% | 25% | -9.5%
11 | N.N.N.N.N.NC(=O)[O-].[Co+3].[I-] | -14.1% | 3.9% | -13.1% | 25.7% | -7.75% | -15.7%
12 | CC(C)(O)/C=C/C(=O)[C@](C)(O)[C@H]1[C@H](O)C[C@@]2(C)[C@@H]3CC=C4[C@@H](C[C@H](O)C(=O)C4(C)C)[C@]3(C)C(=O)C[C@]12C | 8.3% | -14.6% | -6.7% | 0.55% | -12.8% | 1.8%
13 | CC1(C)OC2(C)CCC1C1C2N1C(=O)c1ccccc1 (stereo unspecified) | 0.75% | -9.75% | 5.25% | 4.95% | 19.2% | -6.2%
14 | CC(=O)O[C@H]1CC[C@]2(C)C3=C([C@@H](OO)C[C@H]2C1(C)C)[C@]1(C)CC[C@H]([C@H](C)CCCC(C)C)[C@@]1(C)CC3 | 13.1% | 4.4% | 14.7% | 20.9% | 8.45% | 25.3%
15 | O=C1NC(=O)C(Cc2ccc3c(c2)OCO3)C(=O)N1 | -6.05% | -9.5% | 4.95% | -62.9% | 7.35% | 8.15%
16 | CCCCCCCCCCCCP(=O)(O)OCC(N)C(=O)O (stereo unspecified) | -0.9% | -21.6% | 1.5% | -7.1% | -12.8% | -17.9%
17 | CCOP(=O)(OCC)/C(C#N)=C/c1cccn1C | -0.95% | -32.7% | -44% | -17.2% | -21.8% | -7.35%
18 | Brc1ccc(Oc2ccc(Br)cc2Br)c(Br)c1 | 13.9% | -21.5% | 8.2% | 2% | 21.6% | 32.4%
19 | OCC(Br)CBr (stereo unspecified) | 40.9% | 0.35% | -3.6% | -62.6% | -11.7% | -4.5%
20 | O=c1sc2ccccc2n1CC1CS1 (stereo unspecified) | 22.4% | -10.1% | -8.75% | 5.25% | -27.1% | -0.25%
21 | CC(NC1=NCCO1)c1ccsc1 (stereo unspecified) | 21.9% | 12.6% | 3.5% | 14.8% | 3.75% | -24.1%

Row | Structure (SMILES) | growth inhibition [1] | growth inhibition [2] | growth inhibition [3] | growth inhibition [4] | growth inhibition [5] | growth inhibition [6]
22 | CCC(C)C(=O)OC1CC2(C)C(c3ccoc3)OC(=O)CC23OC2(C)OC34C(OC(=O)C(C)C)C3(O)C(OC(=O)C5(C)OC5C)C5(C)CC3(O)C(C)(C5CC(=O)OC)C14O2 (stereo unspecified) | 24.4% | 19.1% | 9.3% | 26.9% | 13.1% | -24.3%
23 | O=NNc1ccc(C(F)(F)F)cn1 | -7.95% | -6.95% | -17.9% | -5.75% | -17.4% | -15.2%
24 | COC(=O)C(Cl)Cl | 9.2% | -17.1% | -1.85% | -47.9% | -5.6% | 14.1%
25 | CCOP(=S)(OCC)Oc1cnn(C)c(=S)c1Cl | 12.8% | -18.6% | -0.85% | 10.3% | -4.85% | 8.05%
26 | Cc1ccccc1C(=O)[O][Pb]([CH3])([CH3])[CH3] | 21.4% | -48% | -6.5% | -27.9% | 0% | 7%
27 | O=C(O)C(=O)O.[Co].[NH-]CC[NH-].[NH-]CC[NH-] | 4.9% | 13.4% | 6.65% | -12.8% | 22.4% | 12.8%
28 | CCOP(=O)(OCC)/C(C#N)=C/c1ccc(OC)cc1 | 2.9% | -1.8% | -11.4% | 11.7% | 11.1% | -1.05%
29 | O=C(COc1cccc(Cl)c1)NCc1ccccc1NC(=O)c1ccc(S(=O)(=O)F)cc1 | 95.2% (active) | 84.3% (active) | 95.2% (active) | 89.9% (active) | 90.5% (active) | 95.8% (active)
30 | COc1ccc(C(CC(=O)O)CC(=O)N(CCCl)CCCl)cc1C (stereo unspecified) | 64% | 25.6% | 17% | 27.1% | 63.7% | 24.4%
31 | C[CH2][Sn](/[CH]=C\CO)([CH2]C)[CH2]C | 63% | 77.8% (active) | 85.2% (active) | 43.8% | 93.6% (active) | 94.6% (active)
32 | CC(Cl)CN(CC(C)Cl)C(=O)Oc1ccc(CC(N)C(=O)O)cc1 (stereo unspecified) | 31.1% | 0.7% | 25.4% | -20.6% | -0.1% | 20.3%
33 | CCOP(=O)(O)OCC | -16.6% | -20.4% | -20.1% | -0.25% | 0.95% | -49.9%
34 | N#Cc1ccccn1 | 13.1% | -30.7% | 12.7% | -6.95% | 3.5% | 5.9%
35 | O=C1c2ccccc2OP(=O)(OCC(F)(F)F)OC1(C(F)(F)F)C(F)(F)F (stereo unspecified) | -21.4% | -54.7% | -15.2% | -65.5% | -41.5% | -22.8%
36 | CCCCCCNP(=O)(OCC)OCC | -6% | -36.9% | 5.3% | 6.8% | -41.8% | 12.3%
37 | OCCCN=Cc1ccccc1O.OCCCN=Cc1ccccc1O.[Cu] | 38% | -9.5% | 22.2% | -32.1% | 0.35% | 15.6%
38 | C/C=C(/C)C(=O)O[C@H]1CC[C@@]2(C)[C@@H]3CC[C@H]4[C@]5(O)C[C@H](O)[C@@]6(O)[C@@H](CN7C[C@@H](C)CC[C@H]7[C@@]6(C)O)[C@]5(O)C[C@@]42O[C@@]13O | 27.1% | -15.9% | 18% | 0.35% | 22.8% | 30.6%
39 | N#CCC(N)C(=O)O (stereo unspecified) | 0.7% | -11.1% | -11.8% | -34.4% | -9.2% | 8.65%
40 | O=C1NC(=O)C2(c3ccccc3)CCN1C2=O (stereo unspecified) | 1.35% | 4.6% | 1.8% | -7% | -12.2% | 10%
41 | CCC1CCC2CCCC(C)N12 (stereo unspecified) | 9.05% | 4.25% | -3.2% | 1.5% | 8.2% | 7.75%
